Data published in PubChem BioAssay (EPA / NIEHS).
Active and inactive are the calls of the source. The calls were made as follows: active = hit-call score of the fitted dose curve at least 0.9, where 1 is the maximum; inactive = score below 0.9.

Assay: ATG_MRE_CIS: Attagene CIS-FACTORIAL HepG2 Assay for human Metal Responsive Element (MRE) (AID 2282954)
Conditions: HepG2 MRE cis-reporter transcription, Attagene multiplex; actives raise or lower the signal
Experimental: ATG_CIS is a cell-based, multiplexed-readout assay that uses HepG2, a human liver cell line, with measurements taken at 24 hours after chemical dosing in a 24-well plate.ATG_MRE_CIS is one of 52 assay component(s) measured or calculated from the ATG_CIS assay. It is designed to make measurements of mRNA induction, a form of inducible reporter, as detected with fluorescence intensity signals by Reverse transcription polymerase chain reaction (RT-PCR) and Capillary electrophoresis technology.Data from the assay component ATG_MRE_CIS was analyzed into 1 assay endpoint. This assay endpoint, ATG_MRE_CIS, was analyzed with bidirectional fitting relative to DMSO as the negative control and baseline of activity. Using a type of inducible reporter, measures of mRNA for gain or loss-of-signal activity can be used to understand the reporter gene at the transcription factor-level as they relate to the gene MTF1. Furthermore, this assay endpoint can be referred to as a primary readout, because this assay has produced multiple assay endpoints where this one serves a reporter gene function. To generalize the intended target to other relatable targets, this assay endpoint is annotated to the dna binding intended target family, where the subfamily is zinc finger.
Human liver HepG2 cells are transiently transfected with multiple reporter transcription units (MRTUs) in 6-well plates using FuGene 6 reagent (Roche; 3 ml FuGene/1 mg DNA). The MRTU constructs are regulated by a cis-regulating element (promoter). […] A major difference between the CIS and TRANS system is that in CIS activities of endogenous TFs are measured, whereas the TRANS assay evaluates changes in activities of exogenous, chimeric NR-Gal4 proteins. […] At the end of 24 hour incubation, total RNA was isolated using TriZol reagent (Invitrogen). The isolated RNA is then reverse-transcribed using oligo(dT) primer and Mo-MLV reverse transcriptase (Invitrogen) with DNAse I (Ambion) treatment for 30 min. The one-tenth of the produced cDNA was amplified by PCR using Taq DNA polymerase (Invitrogen) and two reporter sequence-specific primers. The PCR products were fluorescently labeled by primer extension with 6-arboxyfluorescein (6-FAM) 5'-labeled reporter sequence-specific primer (2 min at 95 C, 20 s at 68 C and 10 min at 72 C) and these products were digested with 5U of HpaI (New England Biolabs) for 2h at 37 C. The fragments were purified using Qiaquick PCR columns (Qiagen), analyzed on an ABI 3130xL genetic analyzer (Applied Biosystems) with peak positions identified by using a set of X-rhodamine (ROX)-labeled MapMarker1000 molecular weight standards (BioVentures). The raw capillary electrophoresis data was processed using Attagraph software (Attagene).

outcome, inactive:
OCCCS, c1ccc(CNCc2ccccc2)cc1, CCCCCCCC/C=C\CCCCCCCC(=O)OCCO, CCCCCCCCCCc1ccccc1, C=CC(C)(C)C, Cc1ccc(N)c([N+](=O)[O-])c1, CCC(CC)C(=O)O, CC(=O)[C@@]1(O)CC[C@H]2[C@@H]3C[C@H](C)C4=CC(=O)C=C[C@]4(C)[C@@]3(F)[C@@H](O)C[C@@]21C, c1ccc(CCCc2ccncc2)cc1, Cc1ccc([N+](=O)[O-])cc1S(=O)(=O)O, O=C(C(Cl)Cl)N1CCOC12CCCCC2, CCCCC(CC)COC(=O)c1ccccc1O (stereo not given), CCCCCC/C=C/C=O, O=C(c1ccccc1)C1CCC1, CCCCCCCCO[C@@H]1O[C@H](CO)[C@@H](O)[C@H](O)[C@H]1O, COC(=O)/C=C\C(=O)O, CC(C)C(=O)C(C)C, O=C(O)c1cc2ccccc2nc1C(=O)O, CCOC(=O)[C@H](C)O, Cn1c(=O)[nH]c2ncn(C)c2c1=O, CC(=O)OCCC1CCCCC1, CC1(C)[C@H]2CC[C@]1(C)C(=O)C2, N[C@H]1C(O)O[C@H](CO)[C@H](O)[C@@H]1O (stereo not given in full), Cn1c([N+](=O)[O-])cnc1COC(N)=O, CCO[Si](C)(OCC)OCC, O=C1CCCCCCCCCCC(=O)OCCO1, CCCC(=O)OCc1ccccc1, Cc1ccc2oc(=O)ccc2c1, NCCCN1CCN(CCCN)CC1, CC(=O)[C@H]1[C@H](C#N)C[C@H]2[C@@H]3CC=C4C[C@@H](O)CC[C@]4(C)[C@H]3CC[C@@]21C, CC1(C)O[C@@H]2C[C@H]3[C@@H]4C[C@H](F)C5=CC(=O)CC[C@]5(C)[C@H]4[C@@H](O)C[C@]3(C)[C@]2(C(=O)CO)O1, CC(C)(C)C1CCCCC1=O (stereo not given), CC(C)CC(O)Cc1ccccc1 (stereo not given)

AC50, active:
OC1CCCCCCCCCCC1 100 µM, Cc1ccc(C(C)c2ccc(C)c(C)c2)cc1C 181 µM, CCOC(=O)N1CCC(=C2c3ccc(Cl)cc3CCc3cccnc32)CC1 10.7 µM, CCCCCCOc1cc(C)c(O)c(C)c1C 18.2 µM, CC1=Nc2ccc3ccccc3c2C1(C)C 100 µM, [Cl][Bi]([Cl])([c]1ccccc1)([c]1ccccc1)[c]1ccccc1 6.46 µM, Nc1ccc(N=Nc2ccccc2)c(N)n1 69.9 µM
